Inconclusive results are not listed. Calls of active or inactive are those of the source. Unless noted, calls come from the whole dose curve; as a rule, active = well fitted curve in the direction sought with a large enough effect in the repeat runs; inconclusive = weak or mixed curves; inactive = flat fitted curve, though single readings scatter.
Experiments:
[1] = qHTS assay to test for compound auto fluorescence at 535 nm (green) in HEK293 cells (AID 720680); settings: green autofluorescence 485/535 nm; series mostly up to 91.3 µM
[2] = qHTS assay to test for compound auto fluorescence at 460 nm (blue) in HEK293 cell free culture (AID 720681); settings: cell-free medium, autofluorescence 405/460 nm (blue); series mostly up to 91.3 µM
Procedure, shortened: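 Blue fluorescence (Ex 405/Em 460 nm, triamterene-equivalent) was read immediately after pin transfer of compound or DMSO into medium (DMEM, 10% FBS) without cells.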

[3] = qHTS assay to test for compound auto fluorescence at 590 nm (red) in HEK293 cell free culture (AID 720683); settings: cell-free medium autofluorescence, Ex540/Em590 red; series mostly up to 91.3 µM
Procedure, shortened: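 Red-channel autofluorescence of compounds in culture medium (DMEM, 10% FBS), no cells, measured at 540/590 nm. Rose Bengal sodium is the reference fluorophore for equivalence.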

[4] = qHTS assay to test for compound auto fluorescence at 590 nm (red) in HepG2 cell free culture (AID 720684); settings: cell-free medium autofluorescence, red 540/590 nm; series mostly up to 91.3 µM
Procedure, shortened: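 Cell-free; medium MEM + 10% FBS; compound or DMSO added by pintool; read Ex 540/Em 590 nm; Rose Bengal sodium as red reference fluorophore.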

[5] = qHTS assay to test for compound auto fluorescence at 460 nm (blue) in HepG2 cell free culture (AID 720685); settings: Cell-free culture medium, blue autofluorescence 405/460 nm; series mostly up to 91.3 µM
Procedure, shortened: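 Cell-free plates of MEM plus 10% FBS received 23 nL compound or DMSO vehicle; blue-channel (405/460 nm) intensity scored against triamterene as reference fluorophore.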

[6] = qHTS assay to test for compound auto fluorescence at 535 nm (green) in HepG2 cell free culture (AID 720686); settings: Cell-free medium, green autofluorescence 485/535 nm; series mostly up to 91.3 µM
[7] = biological target: Glucocorticoid receptor (Homo sapiens) (UniProt P04150); experiment: qHTS assay to identify small molecule agonists of the glucocorticoid receptor (GR) signaling pathway (AID 720691; active = well fitted activation curve with a large enough effect in the signal ratio in the repeat runs, not every such curve was filed as active; the % refers to the signal ratio); settings: GR-bla HeLa, beta-lactamase reporter ratio, 18 h; series mostly up to 62.4 µM
Glucocorticoid receptor (Homo sapiens), sequence (P04150 whole entry, looked up): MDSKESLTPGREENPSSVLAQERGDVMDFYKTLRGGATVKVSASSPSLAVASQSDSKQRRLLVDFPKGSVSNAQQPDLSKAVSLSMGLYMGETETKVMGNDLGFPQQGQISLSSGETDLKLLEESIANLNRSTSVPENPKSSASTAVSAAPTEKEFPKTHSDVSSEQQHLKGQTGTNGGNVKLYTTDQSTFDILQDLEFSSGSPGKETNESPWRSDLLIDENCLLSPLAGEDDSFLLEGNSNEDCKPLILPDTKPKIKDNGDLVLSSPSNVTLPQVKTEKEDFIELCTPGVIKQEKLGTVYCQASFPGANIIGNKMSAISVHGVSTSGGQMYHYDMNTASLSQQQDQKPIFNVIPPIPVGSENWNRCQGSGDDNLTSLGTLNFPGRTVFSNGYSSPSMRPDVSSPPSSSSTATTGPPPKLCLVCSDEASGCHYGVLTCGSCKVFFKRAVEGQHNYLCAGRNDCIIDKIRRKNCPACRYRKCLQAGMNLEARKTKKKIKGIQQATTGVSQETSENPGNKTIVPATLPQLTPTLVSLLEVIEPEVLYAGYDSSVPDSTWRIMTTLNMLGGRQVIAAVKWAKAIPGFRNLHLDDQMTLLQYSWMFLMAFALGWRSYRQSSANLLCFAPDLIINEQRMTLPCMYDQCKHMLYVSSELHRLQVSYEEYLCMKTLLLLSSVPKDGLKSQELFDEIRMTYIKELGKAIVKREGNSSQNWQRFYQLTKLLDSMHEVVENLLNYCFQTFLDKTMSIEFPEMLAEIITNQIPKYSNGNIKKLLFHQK
Procedure, shortened: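 Measures GR pathway activation through a GRE-beta-lactamase reporter stably integrated in HeLa cells, with 18 h compound treatment at 37 C and fluorescence detection using a FRET substrate.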

[8] = biological target: Glucocorticoid receptor (Homo sapiens) (UniProt P04150); experiment: qHTS assay to identify small molecule antagonists of the glucocorticoid receptor (GR) signaling pathway (AID 720692; active = well fitted inhibition curve with a large enough effect in the signal ratio in the repeat runs, not every such curve was filed as active; the % refers to the signal ratio); settings: GR-bla HeLa, beta-lactamase FRET ratio, dexamethasone-stimulated, 18 h; series mostly up to 58.5 µM
Procedure, shortened: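 Tox21 10K library screened in concentration-response for blockade of dexamethasone (5 nM final)-induced GRE-bla reporter activity in HeLa cells; 18 h treatment, fluorescence read.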

[9] = qHTS assay to test for compound auto fluorescence at 460 nm (blue) in HepG2 cells (AID 720687); settings: autofluorescence 405/460 nm, 1 h; series mostly up to 91.3 µM
Procedure, shortened: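 Blue-channel autofluorescence (Ex/Em 405/460 nm, triamterene-equivalent) was measured after 1 hr compound exposure at 37 C, 5% CO2. Cells were HepG2, plated overnight at 37 C in MEM plus 10% FBS.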

[10] = qHTS assay to test for compound auto fluorescence at 535 nm (green) in HEK293 cell free culture (AID 720682); settings: cell-free medium, green autofluorescence 485/535 nm; series mostly up to 91.3 µM
Procedure, shortened: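 Steps: dispense DMEM/10% FBS into empty wells; pin in compound or DMSO; measure fluorescence at 485/535 nm. Values are fluorescein equivalents.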

Measured: Potency

O=C(O)/C=C/c1ccccc1
not listed: [9] | [10]
inactive: all other assays above

CC(C)CCCC(C)CC=O (stereo unspecified)
not listed: [7] | [8] | [10]
inactive: all other assays above

CO[Si](CCCCl)(OC)OC
not listed: [9]
inactive: all other assays above

O=C(O)C(=O)Nc1cccc(-c2nn[nH]n2)c1
not listed: [9]
inactive: all other assays above

CNC(=O)C(c1ccccc1)c1ccccc1
not listed: [9]
inactive: all other assays above

CC(C)CCO
not listed: [7] | [8] | [10]
inactive: all other assays above

Cc1ccc(S(=O)(=O)NC(=O)NC2CCCCCCC2)cc1
not listed: [8] | [10]
inactive: all other assays above

C1=C\CC/C=C\CC/1
not listed: [2] | [7] | [8]
inactive: all other assays above

O=C1OC(=O)c2cc(Oc3ccc4c(c3)C(=O)OC4=O)ccc21
not listed: [2] | [7] | [8]
inactive: all other assays above

CC(C)CCC(=O)CCC(C)C
not listed: [2] | [8] | [10]
inactive: all other assays above

CC(C)c1ccccc1O
not listed: [2] | [9] | [10]
inactive: all other assays above

CC1=CC[C@H](CC=O)C1(C)C
not listed: [2] | [8]
inactive: all other assays above

CCOC(=O)CCCCCCCCC(=O)OCC
not listed: [1] | [7] | [8]
inactive: all other assays above

COc1cc([N+](=O)[O-])ccc1N
not listed: [2] | [8]
inactive: all other assays above

C=COCCOCCOC=C
not listed: [2] | [10]
inactive: all other assays above

COC(/C=C(\C)CCC=C(C)C)OC
not listed: [2] | [9] | [10]
inactive: all other assays above

F[Si-2](F)(F)(F)(F)F
not listed: [2]
inactive: all other assays above

CCCCC(C)C(=O)O (stereo unspecified)
not listed: [2] | [7] | [8]
inactive: all other assays above

CCCCCCCCCCCCC1CO1 (stereo unspecified)
not listed: [2]
inactive: all other assays above

CC(C)COC(=O)COc1ccc(Cl)cc1Cl
not listed: [2] | [8]
inactive: all other assays above

Nc1c(NC/C=C\COc2cc(CN3CCCCC3)ccn2)c(=O)c1=O
not listed: [2] | [8] | [9]
inactive: all other assays above

CCCCC/C=C/CC(=O)OC
not listed: [2] | [10]
inactive: all other assays above

Reference: PubChem BioAssay (Tox21)
